# Results: the OligoGym collection
# Biological target: GPR137
# Assay: pooled miR-30 sensor sort-seq; sequence = guide strand
# Conditions: shRNA
# Further: reference of the scale not given here.
row,Sequence,sensor-assay potency score (higher = more potent)
1,TGGTCAGACACATTGTACCAGC,-1.27
2,AAGAACTGCAGGCAGACGGGGC,-0.842
3,TAGAGCAGGACCATGGCGCCAC,-0.353
4,TCATTCACCAGGTCCGCCTGGT,0.279
5,TCCAGGTAGATGCTAGTGGAGG,-2.54
6,TAATCGAAGGTGTCCAGCCGGC,-0.771
7,AGTGCTGTCAGGTTGTAGCAGG,-1.93
8,ATGACGAACAGGGAGTCGCTCA,-1.35
9,TCAGACACATTGTACCAGCCGT,-0.426

# Biological target: GPR172A
# Assay: as above
# Conditions: shRNA
row,Sequence,sensor-assay potency score (higher = more potent)
1,TTAGGGTCTGGACCAGGGGTGG,-1.64
2,TGACCCAGGAAGAATGACCGTA,-0.348
3,TTCACGTAGGAGAACACGCCAA,-0.595
4,TGACATTCGAGGCACAGCATGC,-1.17
5,TCACGTAGGAGAACACGCCAAG,-1.31
6,TTGGTGGCTCTTGCAGTGGTGA,-1.5
7,TGATAGAAGCTGATAGGCCTTA,-0.123
8,TGGAACACGTGATAGATGCTGG,-0.57
9,AAGAATGACCGTAAGAAGCGAG,-0.349
10,TTCTGCTGTGGAACACGTGATA,-0.914
11,TTGGTCAGCGCGTTGGTGGCGG,-0.894
12,AAAACGCTCAAGGAAGTCGAGC,-1.04

# Biological target: GPR173
# Assay: as above
# Conditions: shRNA
row,Sequence,sensor-assay potency score (higher = more potent)
1,TACTCGAAGAGGAGCAGCTTGC,-1.59
2,AATCAGTCCTAGCAGTACCAGC,-1.44
3,TTTCACAAACACTCGCCAGTAG,-0.0654
4,AAGGCCACAATCTTGCAGCTGA,0.463
5,TCACGCACATAATCAGTCCTAG,-0.629
6,TTCACCCTTGACCTCGTCCATG,-1.32
7,TGCACTGGCTTCATCTTGCGGT,-0.396
8,TAAACTTGTAGGTGCCCACGTC,0.745
9,TAGCGGGTGACGCTGATGCAGA,-1.36
10,TTGCCGTAGACAGCATGGGTAG,-1.57
11,TGAAGGTCCATGAAGAGCCGTG,-0.497
12,ATAAAGGCCACAATCTTGCAGC,-0.595

# Biological target: GPR176
# Assay: as above
# Conditions: shRNA
row,Sequence,sensor-assay potency score (higher = more potent)
1,TAACACCATGAAGTTTCCGAGC,-1.48
2,TTGTCTGGATCAGCTCTTCTGG,-0.703
3,TTGCTCCAGACTTCCGTGCAGG,-0.956
4,TTTATTGTTTCTGCTCATCTTC,-0.299
5,AAAAATTTGACGACCTTGCAGA,-0.383
6,ATAGATGTCAGCCACATTGGTT,-1.26
7,TTGGTTACTGCAAACACAGGGA,0.111
